# In PubChem BioAssay (EPA / NIEHS):
# “And” between values parts separate entries of the source, which are not always exact repeats. Equal values may be shown once. The source holds several records for some structures; these can differ, active in one and inactive in another. The source made the active and inactive calls. The calls were made as follows: active = hit-call score of the fitted dose curve at least 0.9, where 1 is the maximum; inactive = score below 0.9.
# Assay: ATG_VDRE_CIS: Attagene CIS-FACTORIAL HepG2 Assay for human Vitamin D Receptor Element (VDRE) (AID 2282968)
# Settings: HepG2 VDRE cis-reporter transcription, actives raise or lower the signal
# Description: ATG_CIS is a cell-based, multiplexed-readout assay that uses HepG2, a human liver cell line, with measurements taken at 24 hours after chemical dosing in a 24-well plate.ATG_VDRE_CIS is one of 52 assay component(s) measured or calculated from the ATG_CIS assay. It is designed to make measurements of mRNA induction, a form of inducible reporter, as detected with fluorescence intensity signals by Reverse transcription polymerase chain reaction (RT-PCR) and Capillary electrophoresis technology.Data from the assay component ATG_VDRE_CIS was analyzed into 1 assay endpoint. This assay endpoint, ATG_VDRE_CIS, was analyzed with bidirectional fitting relative to DMSO as the negative control and baseline of activity. Using a type of inducible reporter, measures of mRNA for gain or loss-of-signal activity can be used to understand the reporter gene at the transcription factor-level as they relate to the gene VDR. Furthermore, this assay endpoint can be referred to as a primary readout, because this assay has produced multiple assay endpoints where this one serves a reporter gene function. To generalize the intended target to other relatable targets, this assay endpoint is annotated to the nuclear receptor intended target family, where the subfamily is non-steroidal.
# Human liver HepG2 cells are transiently transfected with multiple reporter transcription units (MRTUs) in 6-well plates using FuGene 6 reagent (Roche; 3 ml FuGene/1 mg DNA). The MRTU constructs are regulated by a cis-regulating element (promoter). […] A major difference between the CIS and TRANS system is that in CIS activities of endogenous TFs are measured, whereas the TRANS assay evaluates changes in activities of exogenous, chimeric NR-Gal4 proteins. […] At the end of 24 hour incubation, total RNA was isolated using TriZol reagent (Invitrogen). The isolated RNA is then reverse-transcribed using oligo(dT) primer and Mo-MLV reverse transcriptase (Invitrogen) with DNAse I (Ambion) treatment for 30 min. The one-tenth of the produced cDNA was amplified by PCR using Taq DNA polymerase (Invitrogen) and two reporter sequence-specific primers. The PCR products were fluorescently labeled by primer extension with 6-arboxyfluorescein (6-FAM) 5'-labeled reporter sequence-specific primer (2 min at 95 C, 20 s at 68 C and 10 min at 72 C) and these products were digested with 5U of HpaI (New England Biolabs) for 2h at 37 C. The fragments were purified using Qiaquick PCR columns (Qiagen), analyzed on an ABI 3130xL genetic analyzer (Applied Biosystems) with peak positions identified by using a set of X-rhodamine (ROX)-labeled MapMarker1000 molecular weight standards (BioVentures). The raw capillary electrophoresis data was processed using Attagraph software (Attagene).
Structure (SMILES),outcome,AC50
Cc1ccc(S(=O)(=O)O)c(C)c1,inactive,–
CCCOC(=O)c1ccc(O)cc1,inactive,139 µM (active)
CCCCCCCCCCCCN1CCCC1=O,inactive,–
NCC(F)(F)C(F)(F)C(F)(F)C(F)(F)C(F)(F)C(F)(F)C(F)(F)F,inactive,–
O=C1OC2(c3ccccc31)c1cc(Br)c(O)c(Br)c1Oc1c2cc(Br)c(O)c1Br,inactive,56.4 µM (active)
CC(C)(C)c1ccc(O)c(C(C)(C)C)c1,inactive,–
CCC(C)(C)C1CCC(O)CC1 (stereo not given),inactive,–
C[C@@H]1C[C@H]2[C@@H]3CCC4=CC(=O)C=C[C@]4(C)[C@@]3(F)[C@@H](O)C[C@]2(C)[C@@]1(O)C(=O)COP(=O)(O)O,inactive,–
CC(C)(C)CC(C)(C)c1ccc(O)c(-n2nc3ccccc3n2)c1,–,6.7 µM (active)
FC(F)(I)C(F)(F)C(F)(F)C(F)(F)C(F)(F)C(F)(F)I,inactive,–
c1ccc2c(c1)Cc1ccccc1-2,inactive,–
COc1cc(CCC(=O)CC(=O)CCc2ccc(O)c(OC)c2)ccc1O,–,13.7 µM (active)
CCCCC[C@H](O)CC(=O)CCc1ccc(O)c(OC)c1,–,27.7 µM (active)
CN1CCN(c2ccccc2/C=C2\SCCN(c3ccc(Cl)c(Cl)c3)C2=O)CC1,inactive,–
O=C(/C=C/c1ccc(O)cc1)CC(=O)/C=C/c1ccc(O)cc1,–,5.76 µM (active)
NC(=O)N1C(=O)C(C(=O)c2cc(Cl)cs2)c2cc(F)c(Cl)cc21 (stereo not given),–,9.88 µM (active)
CC[C@H](c1ccc(O)cc1)[C@@H](CC)c1ccc(O)cc1,inactive,3.47 µM (active) and 2.97 µM (active)
Oc1cc2ccccc2c2ccccc12,inactive,–

Structure (SMILES),outcome,AC50
CCCOc1sc(C(=O)N2CCC(c3cc(CN)ccc3F)CC2)c(C)c1Br,inactive,–
c1ccc2cc3c(ccc4ccccc43)cc2c1,inactive,7.85 µM (active)
OC1CCCCC1,inactive,–
CCCCOCCO,inactive,–
CN1CCC[C@H]1c1cccnc1,inactive,–
O=C(O)Cc1cc(I)c(Oc2cc(I)c(O)c(I)c2)c(I)c1,–,18.1 µM (active) and 23 µM (active)
Oc1cccc(O)c1,inactive,–
O=[N+]([O-])c1ccc(O)cc1,inactive,–
CCCCCCCC(=O)O,inactive,–
CC(=O)CC(C)(C)O,inactive,–
COC(=O)CCCCC(=O)OC,inactive,–
CCC(=C(c1ccc(O)cc1)c1ccc(OCCN(C)C)cc1)c1ccccc1,inactive,3.53 µM (active) and 7.1 µM (active) and 2.37 µM (active)
CC(=O)NC1(c2cccc(F)c2)CCN(CC[C@@]2(c3ccc(Cl)c(Cl)c3)CN(c3ccccc3)C(=O)CO2)CC1,–,39.8 µM (active)
c1ccc2c(c1)ccc1ccccc12,inactive,–
CCOC(=O)CC(O)(CC(=O)OCC)C(=O)OCC,inactive,–
COCC(C)O (stereo not given),inactive,–
COc1ccc([N+](=O)[O-])cc1N,inactive,–
